23 compounds from PubChem BioAssay (Tox21) can be followed below.

“And” between values parts separate entries of the source, which are not always exact repeats. Equal values may be shown once. A number with no mark means an inactive call. The source holds several records for some structures; these can differ, active in one and inactive in another. The source made the active and inactive calls. Unless noted, the call rests on the fitted dose curve; in most records, active means well fitted curve in the direction sought with a large enough effect in the repeat runs; inconclusive means weak or mixed curves; inactive means flat fitted curve, though single readings scatter.

A short description of assay [1]: qHTS assay to test for compound auto fluorescence at 535 nm (green) in HEK293 cells (AID 720680). (In general: qHTS replaces the single test concentration by a dilution series.)
Assay [2] can be described thus: qHTS assay to test for compound auto fluorescence at 460 nm (blue) in HEK293 cell free culture (AID 720681). The procedure, abridged:
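Blue fluorescence (Ex 405/Em 460 nm, triamterene-equivalent) was read immediately after pin transfer of compound or DMSO into medium (DMEM, 10% FBS) without cells.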

The nature of assay [3]: qHTS assay to test for compound auto fluorescence at 535 nm (green) in HEK293 cell free culture (AID 720682). An outline of the steps: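 Cell-free medium (DMEM, 10% FBS) receives compound or DMSO by pintool. Plate read directly at Ex 485/Em 535 nm. Signal converted to fluorescein equivalency.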
Assay [4] in a line: qHTS assay to test for compound auto fluorescence at 590 nm (red) in HEK293 cell free culture (AID 720683). The procedure, abridged: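 Red-channel autofluorescence of compounds in culture medium (DMEM, 10% FBS), no cells, measured at 540/590 nm. Rose Bengal sodium is the reference fluorophore for equivalence.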
Assay [5] can be described thus: qHTS assay to test for compound auto fluorescence at 590 nm (red) in HepG2 cell free culture (AID 720684). The procedure, abridged:
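Plate contents were MEM with 10% FBS plus test compound or DMSO, no cells. Fluorescence was recorded with 540 nm excitation and 590 nm emission.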

The nature of assay [6]: qHTS assay to test for compound auto fluorescence at 460 nm (blue) in HepG2 cell free culture (AID 720685). The procedure, abridged: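 Compound (23 nL) or DMSO pinned into cell-free MEM with 10% FBS; blue fluorescence read at 405/460 nm excitation/emission, expressed as auto-fluorescence equivalency to triamterene.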
Assay [7] is described as follows: qHTS assay to test for compound auto fluorescence at 460 nm (blue) in HepG2 cells (AID 720687). The procedure, abridged:
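Blue-channel autofluorescence (Ex/Em 405/460 nm, triamterene-equivalent) was measured after 1 hr compound exposure at 37 C, 5% CO2. Cells were HepG2, plated overnight at 37 C in MEM plus 10% FBS.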

Assay [8] has as its target Glucocorticoid receptor (Homo sapiens) (UniProt P04150). Briefly: qHTS assay to identify small molecule antagonists of the glucocorticoid receptor (GR) signaling pathway (AID 720692; active means well fitted inhibition curve with a large enough effect in the signal ratio in the repeat runs, not every such curve was filed as active; inconclusive means weak or mixed curves, or effect the other way; inactive means no such curve, though single readings can be large or run the other way; the % refers to the signal ratio; further: potency means the concentration at half of the fitted maximal effect). The procedure, abridged: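 GR-bla HeLa cells (beta-lactamase reporter under glucocorticoid response element) were pre-plated 4 h at 37 C, treated with compounds plus 5 nM dexamethasone (final) for 18 h, then read by LiveBLAzer B/G FRET fluorescence after 2 h.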

The nature of assay [9]: qHTS assay to test for compound auto fluorescence at 535 nm (green) in HepG2 cell free culture (AID 720686).
Assay [10] concerns the target Glucocorticoid receptor (Homo sapiens) (UniProt P04150). Briefly: qHTS assay to identify small molecule agonists of the glucocorticoid receptor (GR) signaling pathway (AID 720691; active means well fitted activation curve with a large enough effect in the signal ratio in the repeat runs, not every such curve was filed as active; inconclusive means weak or mixed curves, or effect the other way; inactive means no such curve, though single readings can be large or run the other way; the % refers to the signal ratio; further: potency means the concentration at half of the fitted maximal effect). To be noted: GR-bla HeLa, beta-lactamase reporter ratio, 18 h. The procedure, abridged: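 GR-bla HeLa cells (beta-lactamase reporter under glucocorticoid response element) were plated 4 h at 37 C/5% CO2, given compounds in DMSO, and incubated 18 h at 37 C. LiveBLAzer B/G FRET substrate was added for 2 h at room temperature, then fluorescence intensity read.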

Where [11] appears, read: activation: at 62.4 µM (top of the series).
On the % scale 0 is the no-effect control and ±100 the full control effect.

Glucocorticoid receptor (Homo sapiens), sequence (P04150 whole entry, looked up): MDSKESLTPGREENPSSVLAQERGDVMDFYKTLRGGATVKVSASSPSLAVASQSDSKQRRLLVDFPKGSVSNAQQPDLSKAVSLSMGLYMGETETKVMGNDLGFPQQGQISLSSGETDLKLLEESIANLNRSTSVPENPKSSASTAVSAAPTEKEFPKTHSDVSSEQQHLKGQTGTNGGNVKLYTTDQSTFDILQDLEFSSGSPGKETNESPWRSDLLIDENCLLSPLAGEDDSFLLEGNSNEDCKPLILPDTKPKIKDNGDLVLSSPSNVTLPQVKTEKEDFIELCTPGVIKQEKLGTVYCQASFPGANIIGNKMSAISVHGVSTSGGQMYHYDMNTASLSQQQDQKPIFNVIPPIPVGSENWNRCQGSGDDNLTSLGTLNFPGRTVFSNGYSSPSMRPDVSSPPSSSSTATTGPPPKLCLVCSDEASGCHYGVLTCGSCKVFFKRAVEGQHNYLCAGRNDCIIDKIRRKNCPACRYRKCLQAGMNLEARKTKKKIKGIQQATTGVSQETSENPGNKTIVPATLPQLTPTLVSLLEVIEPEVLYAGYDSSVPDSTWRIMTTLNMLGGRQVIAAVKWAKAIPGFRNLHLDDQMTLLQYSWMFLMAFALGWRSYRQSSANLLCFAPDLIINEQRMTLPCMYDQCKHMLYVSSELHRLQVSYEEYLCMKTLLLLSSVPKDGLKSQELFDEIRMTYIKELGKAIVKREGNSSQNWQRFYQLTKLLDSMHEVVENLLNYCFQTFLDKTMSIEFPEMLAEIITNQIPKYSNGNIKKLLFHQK

For the compound `COC(=O)C1=C(C)NC(C)=C(C(=O)OCC(C)C)C1c1ccccc1[N+](=O)[O-]` (configuration not stated), the outcome in assay [1] and in assay [3] was inactive. The Potency result in assay [2], in assay [4], in assay [5], in [6] and in [7] was “inactive” throughout. The Potency in assay [8] is 24.5 µM (active).

Take `CCCCCCCCCCCC(=O)NCCCN(C)C`: the call in assay [1] and in assay [3] was inactive. In addition, the Potency result in assay [2], in [4], in assay [5], in [9] and in [7] was “inactive” each time.

In the case of `CC(=O)S[C@@H]1CC2=CC(=O)CC[C@]2(C)[C@H]2CC[C@@]3(C)[C@@H](CC[C@@]34CCC(=O)O4)[C@H]12`, the result in assay [1] and in [3] was inactive. Besides, the Potency result in assay [2], in assay [4], in [5], in [9] and in assay [7] was “inactive” throughout. In addition, in assay [8], the Potency was 5.35 µM (active).

With `CCCCCCCCNC(C)C(O)c1ccc(SC(C)C)cc1` (configuration not stated), the call in assay [1] and in assay [3] was inactive. In addition, the Potency result in assay [2], in [4], in assay [5], in assay [9] and in [7] was “inactive” in each case.

For `CCc1cc(SCc2sc(-c3ccc(C(F)(F)F)cc3)nc2CN2CCN(c3ccc(OC)cc3)CC2)ccc1OCC(=O)O`, the compound was classed as inactive in assay [1] and in assay [3]. In addition, the Potency result in assay [2], in assay [4], in assay [5] and in [9] was “inactive” each time.

Consider `O=C(Nc1cccc([N+](=O)[O-])c1)c1cc2ccccc2cc1O`, for which the outcome in assay [1] and in [3] was inactive. Moreover, the Potency entry in assay [2], in assay [4], in [5] and in assay [9] was “inactive” throughout.

In the case of `Oc1cc2ccccc2c2ccccc12`, the result in assay [1] and in assay [3] was inactive. Moreover, the Potency result in [2], in assay [4], in assay [5], in assay [9] and in assay [7] was “inactive” in each case. For the same compound, the Potency in assay [8] is 19.5 µM (active).

For `O=C(Oc1cccc2cccnc12)c1ccccc1`, the call in assay [1] and in assay [3] was inactive. For the same compound, the Potency result in assay [2], in [4], in assay [5], in assay [9], in [7] and in assay [8] was “inactive” each time.

Regarding `O=C1c2c(O)ccc(Nc3ccc(CCO)cc3)c2C(=O)c2c([N+](=O)[O-])ccc(O)c21`, the compound was called inactive in assay [1] and in assay [3]. In addition, the Potency result in assay [2], in assay [4], in [5], in [7] and in [10] (setting [11]) was “inactive” each time.

`Cc1ccc(-n2nc(C(C)(C)C)cc2NC(=O)Nc2ccc(OCCN3CCOCC3)c3ccccc23)cc1`: the compound was called inactive in [1] and in assay [3]. Also, the Potency entry in [2], in assay [4], in [5] and in assay [9] was “inactive” each time.

For `Cc1nc(-c2ccc3c(c2)CCN(CCC2CCC(NC(=O)/C=C/c4ccc(F)cc4)CC2)CC3)no1` (configuration not stated), the compound was called inactive in [1] and in [3]. The Potency result in [2], in assay [4], in assay [5], in assay [9] and in assay [7] was “inactive” in each case. Besides, in [10] (setting [11]), the Potency is 21.9 µM (active).

For `NNc1nc(-c2ccccc2)cs1`, the compound was classed as inactive in [1] and in [3]. Moreover, the Potency entry in assay [2], in [4], in assay [5], in assay [9], in [7] and in assay [10] (setting [11]) was “inactive” in each case.

For the compound `CN(C)[C@@H]1C(=O)C(C(N)=O)=C(O)[C@@]2(O)C(=O)C3=C(O)c4c(O)ccc(Cl)c4[C@@H](O)[C@H]3C[C@@H]12`, the outcome in assay [1] and in assay [3] was inactive. Besides, the Potency result in assay [2], in assay [4], in assay [5], in assay [9], in [7] and in [10] (setting [11]) was “inactive” each time. For the same compound, the Potency result in assay [8] was “inactive”.

Take `O=c1cccccc1O`: the outcome in [1] and in assay [3] was inactive. Moreover, the Potency entry in assay [2], in assay [4], in assay [5], in assay [6], in assay [7] and in assay [10] (setting [11]) was “inactive” in each case.

Turning to `O=C1CCCCCN1SSN1CCCCCC1=O`, the compound was called inactive in [1] and in [3]. The Potency entry in assay [2], in assay [4], in assay [5], in assay [9] and in assay [7] was “inactive” throughout.

With `Oc1ccc(C2(c3ccc(O)cc3)CC3CC2C2CCCC32)cc1` (configuration not stated), the result in assay [1] and in assay [3] was inactive. Also, the Potency result in assay [2], in assay [4], in [5], in [6] and in assay [7] was “inactive” throughout. For the same compound, the Potency in assay [8] was 18.7 µM (active).

As to `CCCCN(CCCC)C(=O)N(CCCC)CCCC`, the compound was classed as inactive in assay [1] and in [3]. The Potency result in assay [2], in assay [4], in [5], in [9], in assay [7] and in assay [10] (setting [11]) was “inactive” throughout.

As for `CC/C(=C(\c1ccc(O)cc1)c1ccc(OCCN(C)C)cc1)c1ccccc1`, the compound was classed as inactive in assay [1] and in [3]. For the same compound, the Potency result in assay [2], in [4], in [5], in assay [9] and in assay [7] was “inactive” throughout.

As for `C[C@H](CCC(=O)O)[C@H]1CC[C@H]2[C@@H]3CC[C@@H]4C[C@H](O)CC[C@]4(C)[C@H]3CC[C@]12C`, the call in assay [1] and in assay [3] was inactive. For the same compound, the Potency entry in [2], in assay [4], in [5], in assay [6], in [7] and in [10] (setting [11]) was “inactive” each time. Also, the Potency in [8] is 19.4 µM (active) and 43.6 µM (active).

Turning to `CCN(CC)CCNC(=O)c1c(C)[nH]c(/C=C2\C(=O)Nc3ccc(F)cc32)c1C`, the call in assay [1] and in [3] was inactive. Further, the Potency result in assay [2], in assay [4], in assay [5], in assay [9] and in assay [7] was “inactive” throughout.

In the case of `CCCCCCCCCCCCCCCC(=O)OC[C@H](O)[C@H]1OC(=O)C(O)=C1O`, the outcome in [1] and in assay [3] was inactive. In addition, the Potency entry in assay [2], in assay [4], in assay [5] and in assay [9] was “inactive” in each case.

In the case of `O=C(Nc1cccc(C(F)(F)F)c1)c1cc(Br)cc(Br)c1O`, the result in [1] and in [3] was inactive. Further, the Potency result in assay [2], in assay [4], in [5] and in assay [6] was “inactive” each time. For the same compound, the activation is 9.27% [inconclusive] (active) in assay [10] (setting [11]) and 10.1% in assay [10] (at 62.4 µM (top of the series)).

In the case of `Cc1ccc(O)c2ncccc12`, the call in [1] and in assay [3] was inactive. Moreover, the Potency entry in assay [2], in assay [4], in [5], in [9], in [7] and in assay [8] was “inactive” each time.
